Inconclusive results are not listed. Calls of active or inactive are those of the source. Unless noted, calls follow the shape of the dose curve; as a rule, active = well fitted curve in the direction sought with a large enough effect; inconclusive = small, poorly fitted or top-dose-only effect, or another doubt; inactive = no such curve, though single readings can be large; an effect the other way counts as inactive or inconclusive.
How the values were obtained:
[1] = qHTS Assay for Identifying Gametocytocidal Compounds (AID 743244); also: potency is read from the fitted curve at half-maximal effect;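 as to max response: % is scaled to controls: 0 for no effect and ±100 for the full control effect; actives lower the fluorescent signal which means gametocytes are killed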; settings: P. falciparum 3D7 stage III-V gametocytes, alamarBlue, 72 h; max response: stronger effect = lower value
Summary of the method: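 Fluorescence at Ex 525/Em 598 nm, recorded 24 h after alamarBlue addition, reports residual metabolic activity of 3D7 gametocytes (stages III–V) following 72 h compound exposure at 37 °C, 5% CO2.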

[2] = qHTS assay for measurement of the activity of small molecule inhibitors on Zika virus induced Caspase-3 activity in human iPSC derived neural progenitor cells (hNPCs) (AID 1224857); also: % of control where 0% means no effect; nearly all actives have a fitted effect of over 65% in size
Summary of the method: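 Zika virus (2 FFU/cell) infection of human iPSC-derived NPCs, 6 h, following 1 h compound preincubation. Read-out: Caspase-Glo 3/7 luminescence.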

[3] = qHTS assay for measurement of the activity of small molecule inhibitors on Zika virus induced Caspase-3 activity in human astrocytoma cells (AID 1224859);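 also: plate controls were ZIKV-infected untreated cells for no effect and uninfected cells for full effect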
Summary of the method: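 Caspase activation in ZIKV-infected SNB-19 cells (2 FFU/cell, 6 h) measured by Caspase-Glo 3/7 luminescence after 30 min RT; compound pre-incubated 1 h; normalised to uninfected and infected controls.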

[4] = qHTS assay to identify small molecule inhibitors of chordoma cells - UCH-1 (AID 1259355); also: nearly all actives have a fitted effect of over 55% in size; also: potency is read from the fitted curve at half-maximal effect
Summary of the method: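 800 cells/well, overnight attach; compounds pinned at 15 concs, then auranofin/camptothecin/doxorubicin/rubitecan/topotecan combo added; 48hr 37 C, 5% CO2; CellTiter-Glo, 30min RT, luminescence.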

[5] = qHTS assay to identify small molecule inhibitors of chordoma cells - UCH-2 (AID 1259356); also: % is scaled to controls: 0 for no effect and ±100 for the full control effect
[6] = P-glycoprotein substrates identified in KB-8-5-11 adenocarcinoma cell line, qHTS therapeutic library screen (AID 1346987); also: nearly all actives have a fitted effect of over 65% in size; also: potency is read from the fitted curve at half-maximal effect
Summary of the method: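 Compounds are pinned in dose-response onto KB-8-5-11 cells (500 cells/well, colchicine-free medium) and left 72 h at 37 degree C. CellTiter-Glo luminescence then yields AC50 values.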

[7] = qHTS assay for cell viability of HEK293 cells (AID 743288); settings: ATP luminescence (CellTiter-Glo), 18 h, stronger effect = lower value; also: % is scaled to controls: 0 for no effect and ±100 for the full control effect; nearly all actives have a fitted effect of over 50% in size
Summary of the method: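 ATP luminescence (CellTiter-Glo) reports metabolically competent cell number after parental HEK293 cells, 2,000/well, were treated with DMSO-dissolved compounds for 18 h at 37 C; reagent incubation 30 min, room temperature.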

[8] = qHTS assay for cell viability of the p53RE-bla HCT-116 cell line (AID 743292); also: % is scaled to controls: 0 for no effect and ±100 for the full control effect; nearly all actives have a fitted effect of over 55% in size
Summary of the method: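 HCT-116 p53RE-bla cells seeded 4,000/well; 5 h at 37 C; compound (DMSO) added; 16 h at 37 C; CellTiter-Glo added, 30 min RT; luminescence read.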

[9] = qHTS profiling of the MIPE4 collection as inhibitors of Plasmodium falciparum (3D7) proliferation (AID 743344; call rule not given here;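 also: scaled between DMSO vehicle wells and 0.29 µM artemisinin as full inhibition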); settings: P. falciparum 3D7 in erythrocytes, SYBR Green DNA fluorescence, 72 h; at 28.5 µM (top of the series)
Summary of the method: (§1)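 Parasite DNA was quantified by SYBR Green I fluorescence (ex 485, em 535 nm) after overnight lysis in saponin/Triton buffer at room temperature. Cultures at 0.3% parasitemia and 2.5% hematocrit were first exposed to compound for 72 h at 37 C; signals were normalised to artemisinin (0.29 uM) and vehicle wells.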

[10] = qHTS profiling of the MIPE4 collection as inhibitors of Plasmodium falciparum (DD2) proliferation (AID 743345; call rule not given here); settings: P. falciparum Dd2 in erythrocytes, SYBR Green DNA, 72 h; at 28.5 µM (top of the series)
Summary of the method: as §1

[11] = qHTS profiling of the MIPE4 collection as inhibitors of Plasmodium falciparum (DD2) proliferation (Rep 2) (AID 743346; call rule not given here); settings: P. falciparum Dd2 in erythrocytes, SYBR Green DNA, 72 h; at 28.5 µM (top of the series)
Summary of the method: as §1

[12] = qHTS profiling of the MIPE4 collection as inhibitors of Plasmodium falciparum (HB3) proliferation (AID 743347; call rule not given here;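 also: plate controls were DMSO vehicle wells for no effect and artemisinin wells for full effect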); settings: P. falciparum HB3 in erythrocytes, SYBR Green DNA, 72 h; at 28.5 µM (top of the series)
Summary of the method: as §1

O=C(NC1CCN(CCc2c[nH]c3ccccc23)CC1)c1ccccc1
inactive: max response [1] -6.9% | Potency [2] | outcome [3] | Potency [4] | Potency [5]

O=C1[C@H](CC[C@H](O)c2ccc(F)cc2)[C@@H](c2ccc(O)cc2)N1c1ccc(F)cc1
inactive: max response [1] 4.75% | Potency [2] | outcome [3] | Potency [4] | Potency [5]

CC(=O)OC[C@H]1O[C@@H](n2ncc(=O)[nH]c2=O)[C@H](OC(C)=O)[C@@H]1OC(C)=O
inactive: max response [1] 13.3% | Potency [2] | outcome [3] | Potency [4] | Potency [5]

O=c1[nH]c(=O)n([C@H]2C[C@H](O)[C@@H](CO)O2)cc1F
inactive: max response [1] 4.58% | Potency [2] | outcome [3] | Potency [4] | Potency [5]

CCc1ccc(C(=O)C(C)CN2CCCCC2)cc1 (stereo not given)
inactive: Potency [2] | outcome [3] | Potency [4] | Potency [6]

Cc1ccc(-c2ncc(Cl)cc2-c2ccc(S(C)(=O)=O)cc2)cn1
inactive: max response [1] 12.8% | Potency [2] | outcome [3] | Potency [4] | Potency [5]

CCCCOC(=O)CC(CC(=O)OCCCC)(OC(C)=O)C(=O)OCCCC
inactive: max response [1] 2.63% | max response [7] -16.9% | outcome [8] | Potency [2] | outcome [3] | Potency [4] | Potency [5]

CO[C@H]1C=CO[C@@]2(C)Oc3c(C)c(O)c4c(O)c(c(/C=N/N5CCN(C)CC5)c(O)c4c3C2=O)NC(=O)/C(C)=C\C=C[C@H](C)[C@H](O)[C@@H](C)[C@@H](O)[C@@H](C)[C@H](OC(C)=O)[C@@H]1C
inactive: Potency [2] | outcome [3] | Potency [4] | Potency [5]
active: Potency [1] 15.8 µM

CCCCc1cc2ccccc2c(OCCN(C)C)n1
inactive: max response [1] -5.86% | Potency [2] | outcome [3] | Potency [4] | Potency [5]

CN1CCN(c2cc3c(cc2F)c(=O)c(C(=O)O)cn3-c2ccc(F)cc2)CC1
inactive: max response [1] -4.31% | Potency [2] | outcome [3] | Potency [4] | Potency [5]

CCOc1ccccc1OCCN[C@H](C)Cc1ccc(OC)c(S(N)(=O)=O)c1
inactive: max response [1] 5.89% | Potency [2] | outcome [3] | Potency [4] | Potency [6]

FC(F)(F)C(F)(F)C(F)(F)C(F)(F)C(F)(F)C(F)(F)C(F)(F)C(F)(F)Br
inactive: max response [1] 5.68% | Potency [2] | outcome [3] | Potency [4] | Potency [6]

CCc1oc2ccccc2c1C(=O)c1cc(Br)c(O)c(Br)c1
inactive: max response [1] -6.8% | Potency [2] | outcome [3] | Potency [4] | Potency [6]

NS(=O)(=O)Cc1noc2ccccc12
74.3%: parasite growth, % of control (lower = inhibition) [11]
99.5%: parasite growth remaining, % of DMSO control (lower = more inhibition) [10]
106%: growth, % of control [12]
102%: parasite growth, % of DMSO control [9]
inactive: max response [1] -3.32% | Potency [2] | outcome [3] | Potency [4] | Potency [6]

CN1CCN(CCC(=O)N2c3ccccc3Sc3ccc(C(F)(F)F)cc32)CC1
inactive: max response [1] 2.75% | Potency [2] | outcome [3] | Potency [4]

CCCCCCCCNC(C)C(O)c1ccc(SC(C)C)cc1 (stereo not given)
active: Potency [1] 2.51 µM | Potency [4] 35.5 µM | Potency [6] 11.6 µM
inactive: Potency [2] | outcome [3]

CCCCCCCCOc1ccc(C(=O)c2ccccc2)c(O)c1
inactive: max response [1] -5.25% | max response [7] -9.08% | outcome [8] | Potency [2] | outcome [3] | Potency [4] | Potency [6]

Cc1ccccc1OCC(O)CO (stereo not given)
inactive: max response [1] -6.04% | Potency [2] | outcome [3] | Potency [4] | Potency [6]

O=C(Oc1cccc2cccnc12)c1ccccc1
inactive: outcome [3] | Potency [4] | Potency [5] | Potency [6]

CCN(CC)CCOc1ccccc1C(=O)CCc1ccccc1
inactive: max response [1] -3.28% | Potency [2] | outcome [3] | Potency [4]

CCCCCCCCCCCCCCC[C@H](O)[C@@H](N)CO
inactive: outcome [3] | Potency [4] | Potency [5]

CCN1CCCC(OC(=O)C(c2ccccc2)c2ccccc2)C1 (stereo not given)
inactive: max response [1] -3.97% | Potency [2] | outcome [3] | Potency [4]

CC1(C)OC[C@@H]2O[C@@]3(C(=O)O)OC(C)(C)O[C@H]3[C@@H]2O1
inactive: max response [1] -4.16% | max response [7] -6.28% | outcome [8] | Potency [2] | outcome [3] | Potency [4] | Potency [6]

CC(C)(C)NCC(O)COc1cccc2c1C[C@H](O)[C@H](O)C2 (stereo not given in full)
inactive: max response [1] -0.0039% | Potency [2] | outcome [3] | Potency [4] | Potency [6]

Nc1ccc(C(=O)NCC(=O)O)cc1
inactive: max response [1] 6.7% | Potency [2] | outcome [3] | Potency [4] | Potency [6]

O=C(O)C(Cc1cc(I)c(O)c(I)c1)c1ccccc1 (stereo not given)
inactive: max response [1] -2.86% | Potency [2] | outcome [3] | Potency [4] | Potency [6]

CN1CCN(C2=Nc3ccccc3Sc3ccc(Cl)cc32)CC1
inactive: max response [1] -0.118% | Potency [2] | outcome [3] | Potency [4]

O=C(Nc1ccccc1)OCC(CN1CCCCC1)OC(=O)Nc1ccccc1 (stereo not given)
inactive: max response [1] 3.58% | Potency [2] | outcome [3] | Potency [4]

NC(=O)C1(N2CCCCC2)CCN(CCCC(=O)c2ccc(F)cc2)CC1
inactive: max response [1] 6.95% | Potency [2] | outcome [3] | Potency [4]

NC1CCN(c2nc3c(cc2F)c(=O)c(C(=O)O)cn3-c2ccc(F)cc2F)C1 (stereo not given)
inactive: max response [1] -5.91% | Potency [2] | outcome [3] | Potency [4] | Potency [6]

Cc1nc(-c2ccc(Cl)cc2)oc1COC(C)(C)C(=O)O
inactive: max response [1] -2.69% | Potency [2] | outcome [3] | Potency [4] | Potency [6]

— PubChem BioAssay (NCATS)
